# Results as given in the supplement of paper PMC6555819.
# Tested on: RARb:RXRa (NR concentration 270 nM, RXRa partner concentration 90 nM)
# Experiment: PBM binding z-score (relative to random genomic background probes); higher = stronger binding; sequences stand for … in GC…GCGATTGACAGCGTAGAATGAAGG
# How it was run: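 Scanned fluorescence from custom Agilent 4×180K protein-binding microarrays was regression-normalized. Binding z-scores use random background probes as reference. Ligand-free nuclear receptor dimers were incubated on the arrays for 1 h and detected with antibodies against each partner (one per run).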
row,Sequence,PBM binding z-score
1,TCGACTAGGTTACGGGGGCATTCAGGGATGAAGA,2.91
2,CTATGTAGGTTAAGGGGGACATTCAGTTTGAAAG,2.1
3,CCGAGTAGGTTAGGAGGGGGCATTCAGTGCGAAT,2.06
4,CTGTGTAGGTTAAGGGGGTCATTCAGTTTGAAAG,3.67
5,CTATGTAGGTTAAGGGGGTCACTCAGTTTGAAAG,3.61
6,TCGAGTAGGTTAAGGGGGCATTCAGGGATGAAGA,2.47
7,TCGAGTTGGTTACGGGGGCATTCAGGGATGAAGA,1.97
8,TCGAGTAGTTTACGGGGGCATTCAGGGATGAAGA,2
9,TCGAGTAGGTTACGGGGGCATGCAGGGATGAAGA,2.5
10,CCGAGTAGGGTACGAGGGGGCATTCAGTGCGAAT,1.36
11,CCGAGTAGGTTACGAGGGGGAATTCAGTGCGAAT,1.26
12,CCGAGTAGGTTACAAGGGGGCATTCAGTGCGAAT,2.17
13,CTATGTAGGTTAAGGGGATCATTCAGTTTGAAAG,1.05
14,TCGAGTAGGTTACGGGCGCATTCAGGGATGAAGA,0.68
15,TCGAGTAGGTTACGGGGGCATTTAGGGATGAAGA,2.56
16,CTATGTAGGTTTAGGGGGTCATTCAGTTTGAAAG,2.93
17,TCGAGTAGGTTACGGGGGCATTCCGGGATGAAGA,2.51
18,TCGAGTAGGTTACCGGGGCATTCAGGGATGAAGA,1.22
19,TCGAGTAGGTGACGGGGGCATTCAGGGATGAAGA,2.45
20,CCGAGTAGGTTACGAGGTGGCATTCAGTGCGAAT,1.03

row,Sequence,PBM binding z-score
1,CTATGTAGGGTAAGGGGGTCATTCAGTTTGAAAG,3.72
2,CTATGTAGGTTCAGGGGGTCATTCAGTTTGAAAG,3.59
3,CCGAGTAGTTTACGAGGGGGCATTCAGTGCGAAT,1.4
4,CCGAGTAGGTTACGAGGGTGCATTCAGTGCGAAT,1.13
5,TCGAGTAGGTTACGGGGGCATTCAAGGATGAAGA,2.59
6,CTATGTACGTTAAGGGGGTCATTCAGTTTGAAAG,3.45
7,TCGAGTAGGTTACGGGGGCTTTCAGGGATGAAGA,1.69
8,CCGAGTAGGTTACGAGGGGGCATTCTGTGCGAAT,2.01
9,TCGCGTAGGTTACGGGGGCATTCAGGGATGAAGA,2.72
10,TCGAGTAGGTTACGGGGGCATTCATGGATGAAGA,2.51
11,CTATGTAGGTTAAGGGGGTCATTCACTTTGAAAG,3.4
12,CCGAGTATGTTACGAGGGGGCATTCAGTGCGAAT,1.15
13,CTATGTAGGTTAAGGGCGTCATTCAGTTTGAAAG,1.27
14,CCGAGTAGGTTACGAGGGGGCAGTCAGTGCGAAT,2.15
15,CTATGTCGGTTAAGGGGGTCATTCAGTTTGAAAG,3.57
16,TCGAGTAGGTTAGGGGGGCATTCAGGGATGAAGA,3.15
17,CTTTGTAGGTTAAGGGGGTCATTCAGTTTGAAAG,3.67
18,TCGAGTAGGTTACGAGGGCATTCAGGGATGAAGA,1.63
19,TCGAGTAGGTTACGGAGGCATTCAGGGATGAAGA,0.731
